IL1B secr inh: blocks inflammasome-driven IL-1 beta release; activity change, % at 57.5 µM; THP-1 LPS/ATP IL-1B secretion, AlphaLISA, 16 h; stronger effect = lower value; 360,000 tested, 4.7% active; in the data active means activity change below about -50%; inconclusive means mostly about -30% to -49%; further: on the % scale 0 is the no-effect control and ±100 the full control effect
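Secreted IL-1B measured by AlphaLISA bead assay after 16 h compound exposure of THP-1 cells; compounds (final up to 57.5 uM) added 1 h before LPS (250 ng/mL) and ATP (1.25 mM) stimulation; lower signal means less secretion.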
TDP1 cell noCPT: qHTS for Inhibitors of human tyrosyl-DNA phosphodiesterase 1 (TDP1): qHTS in cells in absence of CPT | DT40 Tdp1-/- hTDP1 cells, no CPT, ATP luminescence, 48 h | Potency, µM (highest dose often 46.2 µM), for the others: at the top dose activity change, negative = growth inhibition, actives largely listed as inhibitors | 420,000 tested, 15% active | AID 686978, 2013; further: potency means the concentration at half of the fitted maximal effect; on the % scale 0 is the no-effect control and ±100 the full control effect; nearly all actives have a fitted effect of over 55% in size
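Camptothecin absent (DMSO only). Human TDP1-complemented DT40 knockout cells, 400 cells/well, 37 °C for minimum 48 hr; ATP measured via CellTiter-Glo, 30 min dark incubation, luminescence.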
DT40 TDP1 CPT: growth inhibition of DT40 Tdp1-/-;hTDP1 cells with camptothecin (screen for TDP1 inhibitors); chicken DT40 Tdp1-/-;hTDP1 cells + 20 nM CPT, ATP luminescence, 48 h; Potency, µM (highest dose often 46.2 µM), for inactives: at the highest dose activity change, negative = growth inhibition, most hits filed as inhibitors; 420,000 tested, 12% active; AID 686979; further: potency means the concentration at half of the fitted maximal effect; on the % scale 0 is the no-effect control and ±100 the full control effect; nearly all actives have a fitted effect of over 55% in size
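Chicken DT40 Tdp1-/- cells complemented with human TDP1, 400 cells/well, exposed to compounds plus 20 nM camptothecin for at least 48 h at 37 C; viability read as ATP content by CellTiter-Glo luminescence.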
HepG2 tox: HepG2 cytotoxicity, counter-screen for TGF-b inhibitors; HepG2 CAGA-GFP viability, ATP luminescence, 18 h; Potency, µM (doses to about 46.1 µM), without a hit: at the highest dose activity change, negative = cytotoxicity, actives largely listed as cytotoxic; 410,000 tested, 0.76% active; AID 588856; further: potency means the concentration at half of the fitted maximal effect
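CellTiter-Glo luminescence gave cytotoxicity after 18 hours at 37 degrees C. The cells were HepG2 CAGA-GFP in 1% FBS DMEM, stimulated with 500 pg/mL TGF-beta after compound addition. %Activity was normalised to no-cell wells (complete cell-killing) and DMSO (no toxicity), and curves were fitted and classified.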
TGFb inhibitor: blocks TGF-b signaling. HepG2 CAGA-GFP TGF-b/SMAD3 reporter, GFP fluorescence, 18 h; TGF-beta stimulated, 500 pg/mL final. Potency, µM (top dose mostly 46.1 µM), for inactives: at the highest dose activity, negative = inhibition, usual class: inhibitors. AID 588855. 410,000 tested, 1.2% active; further: potency means the concentration at half of the fitted maximal effect; on the % scale 0 is the no-effect control and ±100 the full control effect; nearly all actives have a fitted effect of over 65% in size
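Inhibition of TGF-beta-driven CAGA-GFP reporter expression in HEPG2 cells is measured by cellular GFP fluorescence after 18 h stimulation with 500 pg/mL recombinant TGF-beta in 1% FBS medium at 37 degrees C.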
ASM inhibitor: blocks human secretory acid sphingomyelinase. Potency, µM (series often up to 57.5 µM), without a hit: top-dose activity change, negative = inhibition, actives largely listed as inhibitors. 340,000 tested, 0.006% active. AID 504937. placental ASM, HMU-PC fluorogenic substrate, 60 min; further: potency means the concentration at half of the fitted maximal effect
Target sequence (P17405 47-631 limits assumed): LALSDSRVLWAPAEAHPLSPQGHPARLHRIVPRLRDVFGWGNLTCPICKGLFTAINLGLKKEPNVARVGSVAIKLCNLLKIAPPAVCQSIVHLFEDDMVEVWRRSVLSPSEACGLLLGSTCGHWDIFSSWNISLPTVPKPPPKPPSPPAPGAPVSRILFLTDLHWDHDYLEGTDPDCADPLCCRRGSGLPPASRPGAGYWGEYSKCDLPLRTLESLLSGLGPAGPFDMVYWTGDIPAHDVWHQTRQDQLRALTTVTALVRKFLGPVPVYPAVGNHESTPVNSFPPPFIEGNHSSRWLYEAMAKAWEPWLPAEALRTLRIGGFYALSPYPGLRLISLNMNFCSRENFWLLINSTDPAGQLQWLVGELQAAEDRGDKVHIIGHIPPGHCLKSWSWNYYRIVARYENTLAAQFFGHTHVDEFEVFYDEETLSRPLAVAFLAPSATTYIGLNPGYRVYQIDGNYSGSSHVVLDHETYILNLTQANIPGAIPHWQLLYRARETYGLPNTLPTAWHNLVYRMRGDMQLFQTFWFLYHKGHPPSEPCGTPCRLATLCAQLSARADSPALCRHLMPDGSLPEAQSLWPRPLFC
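HMU-PC0 cleavage (9 uM final) by human placental ASM, 60 min at 37 °C following 10 min compound exposure at RT; stopped at pH 10, fluorescence Ex 386/Em 447 nm.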
The depositor's hits bear a star; ? = inconclusive; . = no result shown. Rows were chosen to be rich in hits. Some 19% of all compounds tested hit in one or more screens of this group. Unless noted, the call rests on the fitted dose curve; in most records, active means well fitted curve in the direction sought with a large enough effect; inconclusive means small, poorly fitted or top-dose-only effect, or another doubt; inactive means no such curve, though single readings can be large; an effect the other way counts as inactive or inconclusive.

SMILES	IL1B secr inh	TDP1 cell noCPT	DT40 TDP1 CPT	HepG2 tox	TGFb inhibitor	ASM inhibitor
O=C(NC(=S)N1CCN(c2ccccc2)CC1)c1c(F)cccc1F	0	-27%	-22%	-10%	0%	0%
CCc1c(C)nc2ncnn2c1N1CCCC(C(=O)NCc2ccco2)C1 (stereo unspecified)	7	?	?	-3%	8%	-2%
Cc1ccc(NC(=O)CSc2nnc(COc3ccccc3F)n2N)cc1S(=O)(=O)N1CCOCC1	0	?	?	8%	-7%	1%
O=C(c1ccc2c(c1)N(Cc1ccccc1F)C(=O)c1ccccc1S2)N1CCOCC1	-5	-8%	-1%	-16%	?	0%
Cc1cc(C)n(CCC(=O)N/N=C/c2ccc(Cl)c([N+](=O)[O-])c2)n1	-90*	-16%	8%	-26%	-23%	-2%
COc1ccc(OC)c(S(=O)(=O)Nc2cc3c4c(c2)CC(=O)N4CCC3)c1	43	15µM*	?	-5%	2%	-5%
Cc1nc2c(c(C)nn2C(C)(C)C)c(C)c1CCC(=O)Nc1ccc(F)cc1	.	-23%	?	10%	10%	.
COc1ccc2c(c1)c1c(c(=O)n(-c3cccc(C)c3)c(=O)n1CC(=O)N1CCCC1)n2C	.	?	?	0%	-39%	.
Cc1cc(C)cc(OCC(O)CN2CCN(Cc3ccc4c(c3)OCO4)CC2)c1 (stereo unspecified)	-5	21µM*	13µM*	-12%	-26%	-1%
C=CCn1cc(C(=O)OCC)c(=O)c2ccc(F)cc21	22	10%	-2%	2%	2%	3%
CC1(Cc2ccccc2OC(F)(F)F)C(=O)Nc2c(Cl)ccc(Cl)c21 (stereo unspecified)	22	23µM*	16µM*	-94%	14µM*	.
CN=C1CC(SC)=C1c1ccc(C)cc1	-22	21µM*	16µM*	-3%	-24%	-1%
O=C(CSc1oc(-c2ccc(F)cc2)nc1S(=O)(=O)c1ccc(Cl)cc1)c1ccccc1	.	15µM*	16µM*	-3%	-19%	.
Cc1nc2nc(SCC(=O)NC3CCC(C)CC3)nn2c(C)c1Cc1ccccc1 (stereo unspecified)	.	?	18µM*	-14%	-12%	.
COc1cccc(CN2CCC(C)(Oc3cccc(Cl)c3)C2)c1OC (stereo unspecified)	12	16µM*	?	-26%	-3%	.
O=C(NCCO)C(=O)c1c(-c2ccccc2)cc2ccccn12	24	0%	-3%	6%	6%	-3%
CC(=O)Nc1ccc(C(=O)N2CCCCC2c2cc(C(=O)NCc3cccnc3)no2)cc1 (stereo unspecified)	-4	-2%	-2%	-4%	-1%	.
CCN(CC)C(=O)c1cccc(-c2csc(C(NC(C)=O)c3ccc(F)c(F)c3)n2)c1 (stereo unspecified)	-28	?	?	-17%	-5%	.
CNC(=O)CN(CCc1ccccc1)S(=O)(=O)c1ccc(OC)cc1	5	9%	5%	-3%	-6%	4%
COCCn1c(=O)[nH]c2cc(C(=O)N3CCN(c4cccc(C(F)(F)F)c4)CC3)ccc2c1=O	-7	13µM*	21µM*	-20%	7%	1%
Cc1cccc(C(=O)NCC(=O)N2CCCCCCC2)c1	-10	-19%	-10%	-4%	35%	0%
O=C(N/N=C1/C(=O)c2cccc3cccc1c23)c1ccc(Cl)cc1	0	4.6µM*	4.1µM*	0%	-26%	-21%
O=S(=O)(c1ccc(-c2cnc(C3CC3)o2)cc1)N1CCN(c2ccccc2F)CC1	.	-13%	?	0%	?	.
CCn1c(CSc2nc3ccccc3s2)nnc1SCC(=O)c1ccc(Cl)cc1	-21	21µM*	16µM*	-9%	-1%	-2%
C#CCOCCOCCOCCNc1nc(N2CCN(C(=O)CCCCCCCCCCNC(=O)[C@@H](CCC(=O)O)n3cc(CCCCCN)nn3)CC2)nc(N2CCN(C(=O)CCCCCCCCCCNC(=O)[C@H](CO)n3cc(CCCSC)nn3)CC2)n1	-56*	-29%	13µM*	18%	2%	-9%
SMILES	IL1B secr inh	TDP1 cell noCPT	DT40 TDP1 CPT	HepG2 tox	TGFb inhibitor	ASM inhibitor
Cc1cc2c(c(-c3cnccn3)c1)OC(CNC(=O)c1cc(Cl)ccc1F)C2 (stereo unspecified)	.	-14%	14%	.	.	.
Cc1cc(C)c(C(=O)Cn2cnc3cc([N+](=O)[O-])ccc3c2=O)cc1C	2	18µM*	?	12%	-15%	-2%
CSc1ccc(/C=N/N2CCN(C)CC2)cc1	-1	0%	18%	-5%	6%	2%
CCc1nnc(NC(=O)c2ccc(S(=O)(=O)N(CC(C)C)CC(C)C)cc2)o1	56	18µM*	21µM*	-7%	?	-2%
S=c1nc2[nH]c3ccccc3c2n[nH]1	18	?	4%	8%	9%	0%
CC(=O)C1=C(O)C(=O)N(c2ccccn2)C1c1cccc(F)c1 (stereo unspecified)	-14	-6%	-9%	0%	10%	9%
CCN(c1cccc(C)c1)S(=O)(=O)c1ccc(-c2cc(C)no2)s1	30	2.6µM*	2.9µM*	-14%	?	0%
CN(C)c1ccc(/C=C2\C(Cl)=Cc3ccccc32)cc1	.	?	?	-36%	-4%	.
Cn1c(=O)cc(OCCCC(=O)NCc2ccccn2)c2ccccc21	12	0%	-13%	-20%	1%	6%
CN(C(=O)CSc1nnc2[nH]c(=O)cc(-c3ccccc3)n12)c1ccccc1	.	-8%	7%	-12%	?	.
O=C(CSc1ccc2nnc(-c3ccccn3)n2n1)Nc1ccccc1C(F)(F)F	-1	3%	-29%	1%	0%	4%
COCCn1c(=O)cnc2cnc(Oc3cccc(Cl)c3)nc21	.	-6%	-4%	.	.	.
CCOC(=O)C1CCCN(C(=O)Cn2ncc3c4ccccc4n(C)c3c2=O)C1 (stereo unspecified)	.	?	-2%	-7%	-23%	.
Nc1cccc(C2=Nc3cccc4cccc(c34)N2)c1	-9	?	?	14%	0%	3%
